Assay results from ChEMBL document CHEMBL1157539, “Thousands of chemical starting points for antimalarial lead identification” (Nature, 2010).

Test system: Plasmodium falciparum
Assay: GSK_TCMDC: Inhibition of Plasmodium falciparum 3D7 in whole red blood cells, using parasite LDH activity as an index of growth. Test compounds present at 2uM
Type: functional

Row | SMILES | Inhibition [%]
1 | O=C(Nc1ccc(F)c(Cl)c1)NC1CCN(c2ccnc3cc(Cl)ccc23)C1.O=C(O)C(F)(F)F (centres undefined) | 100
2 | O=C(Nc1cccc(CN2CCCN(Cc3ccc(O)cc3)CC2)c1)c1cc2ccccc2o1.O=C(O)C(F)(F)F | 95
3 | CCN(CCCN1CCCCC1)c1cc(C)nc(Nc2ccc(Cl)cc2C)n1.O=C(O)C(F)(F)F | 95
4 | c1ccc2[nH]c(CN(Cc3nc4ccccc4[nH]3)Cc3nc4ccccc4[nH]3)nc2c1 | 81
5 | CCC(=O)N(c1ccccc1)C1CCN(CCCC(NC(=O)c2cc(C(F)(F)F)cc(C(F)(F)F)c2)c2ccc(Cl)c(Cl)c2)CC1 (centres undefined) | 96
6 | Cc1ccc(C(=O)Nc2ccc(Nc3ccnc4cc(-c5nccs5)ccc34)cc2O)cc1.Cl | 100
7 | CN1CCN(CCCN(Cc2ccc(-c3ccc(CNCc4ccc5c(c4)OCO5)cc3)cc2)C(=O)Nc2ccccc2)CC1.O=C(O)C(F)(F)F | 94
8 | CCOc1ccccc1NC(=O)C(Sc1nc(C)cc(C)c1C#N)c1ccccc1 (centres undefined) | 99
9 | COc1ccc2nccc([C@@H](O)CN3CCC(c4cc(-c5ccc(Cl)cc5)[nH]n4)CC3)c2n1 | 97
10 | CN1CCN(CCNc2c3ccccc3nc3ccc4ccccc4c23)CC1.Cl | 99
11 | CCN(CC)CCN(Cc1ccc(-c2ccc(C(F)(F)F)cc2)cc1)C(=O)Cn1c(CCc2cccc(F)c2F)nc(=O)c2ccccc21.O=C(O)C(O)C(O)C(=O)O | 97
12 | CCC(C)Oc1ccc2nc(N)nc(N)c2c1Cl (centres undefined) | 96
13 | CCOc1cc(C=Cc2nc(O)c3ccccc3n2)cc(Cl)c1O | 83
14 | O=C(NCCN1CCOCC1)c1ccc(CNC(=O)c2ccc(O)c(-c3ccc(Cl)c(Cl)c3)c2)cc1 | 87
15 | CCCCCCN1CCN(Cc2cccc(NC(=O)c3ccc(Cl)c(Cl)c3)c2)CC1.O=C(O)C(F)(F)F | 85
16 | Cc1cc(C(=O)Nc2ccc3c(c2)CCN3C2CCN(Cc3ccc(O)cc3)C2)no1 (centres undefined) | 95
17 | CCOc1ccc(C(=O)Nc2ccc(-c3nc4ccccc4[nH]3)cc2)cc1[N+](=O)[O-] | 100
18 | Cc1nnc2c(N(C(=O)NCCc3ccccc3)C(=O)NCCc3ccccc3)cc3cc(Cl)ccc3n12 | 91
19 | CN1CCC(NCc2cccc(-c3ccc(S(=O)(=O)NCCN4CCCC4)s3)c2)CC1.O=C(O)C(F)(F)F | 91
20 | CC(C)Cc1nc(N)nc(N)c1-c1ccc(Cl)cc1 | 96

Row | SMILES | Inhibition [%]
21 | COc1ccc2nccc([C@@H](O)CN3CCC(CO)(NCc4cc5ccccc5o4)CC3)c2c1.O=C(O)C(=O)O | 85
22 | Clc1cc(Cl)c2c(c1)C(NCCCNc1nc3ccccc3[nH]1)CCO2 (centres undefined) | 100
23 | COc1ccc2nccc([C@@H](O)CN3CCC(NCc4cc5ccc(Cl)cc5[nH]4)CC3)c2c1.O=C(O)C(=O)O | 99
24 | COc1ccc(CN(C)CCOc2ccc(NC(=O)c3cccc4c(=O)c5cc(SC)ccc5[nH]c34)cc2)cc1OC | 96
25 | CC(=O)Nc1ccc(OCCN(Cc2ccccc2C(F)(F)F)c2ccc(C#N)c(C(F)(F)F)c2)cc1 | 100
26 | Cc1nc(N)nc(N)c1-c1cc(Cl)c(N)c(Cl)c1 | 94
27 | C=CCOc1ccccc1CNCC(O)c1cc(Br)cs1 (centres undefined) | 93
28 | O=C(O)C(F)(F)F.O=S(=O)(NCCN1CCCC1)c1ccc(-c2cccc(CNCc3ccc(F)cc3)c2)cc1F | 97
29 | O=C(Nc1cccc(CN2CCCN(CC3CC3)CC2)c1)c1ccc(Cl)c(Cl)c1.O=C(O)C(F)(F)F | 92
30 | CCN(CC)CCN(Cc1ccc(-c2ccc(C(F)(F)F)cc2)cc1)C(=O)Cn1cc(CCCCc2cccc(F)c2F)c(=O)c2ccccc21.O=C(O)C(O)C(O)C(=O)O | 90
31 | Cc1ccc(-c2nc3cc(C(=O)NC4CCC(N5CCCc6ccc(C#N)cc6C5)CC4)ccc3[nH]2)cc1 (centres undefined) | 100
32 | O=C(Nc1ccc(OC2CCN(Cc3ccsc3)C2)c(Cl)c1)c1ccsc1.O=C(O)C(F)(F)F (centres undefined) | 85
33 | Cc1onc(-c2ccc(Cl)cc2)c1-c1ccnn1S(=O)(=O)c1ccc(Cl)cc1 | 100
34 | CS(=O)(=O)N1CC2(CCN(CCC(NC(=S)Nc3ccccc3)c3ccc(Cl)c(Cl)c3)CC2)c2ccccc21 (centres undefined) | 98
35 | COCCNCc1cccc(-c2ccc3c(Nc4cc(O)c(Cl)cc4F)ccnc3c2)c1 | 100
36 | O=c1cc(NCCCNC2CCCc3c2ccc2ccccc32)[nH]c2ccccc12 (centres undefined) | 94
37 | Cc1cc(C)c(NC(=O)NC2CCN(CCCCCNC(=O)/C=C/c3ccc(Cl)c(Cl)c3)C2)c(C)c1 (centres undefined) | 99
38 | CN(c1ccc(NC(=O)Nc2cccc(Cl)c2)cc1)c1ccnc(N)n1.Cl | 100
39 | OC1(c2ccccc2)c2cc(Cl)ccc2OC1c1nc2c(Cl)ccc(Cl)c2o1 (centres undefined) | 98
